From PubChem
This excerpt belongs to a sample that is enriched for hits.
Pf Dd2 inh – qHTS Primary assay for Inhibitors of Plasmodium falciparum Dd2 growth in vitro | P. falciparum Dd2 growth, SYBR Green, 72 h | Potency, µM (titrated, usually from 28.9 µM), hits mostly inhibitors | 4.3% of 120,000 active; active = well fitted inhibition curve with a large enough effect; also: nearly all actives have a fitted effect of over 65% in size
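Infected erythrocytes (Dd2, 0.3% parasitemia, 2.5% hematocrit final) are added to compound in RPMI-1640/Albumax II medium, grown 72 h at 37C in low oxygen, then lysed with saponin/Triton-X containing SYBR Green and read by fluorescence.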
Numbers stand for hits; [ ] = remark or other dose.

For O=C(NCCc1ccccc1)c1ccc(CSc2nc3ccncc3n2Cc2cccc(F)c2)cc1 the results were Pf Dd2 inh 4.5µM.
`O=c1c2ccccc2nc(/C=C\c2ccc(F)cc2)n1-c1ccccc1F` gave Pf Dd2 inh inactive.
COc1ccc(CCN(C)C(=O)CC(c2cccc(F)c2)c2cn(C)c3ccccc23)cc1OC (stereo not drawn) was read as Pf Dd2 inh 2µM.
Screening Cc1noc(-c2ccc(OC3CN(S(=O)(=O)c4cn(C)cn4)C3)cc2)n1 returned Pf Dd2 inh inactive[5.79 µM].
`O=C(C1CCCC1)N1CC2(CCCN2Cc2cccnc2)Cc2ccccc21` (stereo not drawn) gave Pf Dd2 inh 11µM.
Screening COc1ccc(-c2nn(-c3ccccc3C)cc2CN2CCN(C)C(=O)[C@@H]2C)cc1F returned Pf Dd2 inh inactive.
`COc1ccc(C2=NS(=O)(=O)N(C)C(C(=O)Nc3cc(C)ccc3O)=C2)cc1OC` gave Pf Dd2 inh inactive.
`O=C1CN(C(=O)COc2ccc(Cl)cc2)C(c2ccc(F)cc2)c2cc(Cl)ccc2N1` (stereo not drawn) gave Pf Dd2 inh 10µM.
For CC1CCCN(Cc2c(O)ccc3c(=O)c(-c4ccc(Cl)cc4)c(C(F)(F)F)oc23)C1 (stereo not drawn) the results were Pf Dd2 inh 0.71µM.
COc1cccc(N2C(=O)NC(=NC3CCCCC3)C23CCCN(Cc2ccc(F)cc2)C3)c1 (stereo not drawn) was read as Pf Dd2 inh 13µM.
Screening CCOc1cc(=O)n2c(c1C(=O)Nc1ccc(SC)cc1)CCCC2 returned Pf Dd2 inh inactive.
For CN(C)CC1(O)CCN(C(=O)Cn2cc(C(=O)C3CC3)c3ccccc32)C1 (stereo not drawn) the results were Pf Dd2 inh inactive.
CC(C)c1nc2nccc(-c3cccs3)n2n1 was read as Pf Dd2 inh inactive.
`COc1cccc(N2C(=O)NC(=NC3CCCCC3)C23CCN([S+](C)(=O)[O-])C3)c1` (stereo not drawn) gave Pf Dd2 inh inactive.
For CC(C)c1ccc(NC(=O)O[C@@H]2CO[C@H]3[C@@H]2OC[C@@H]3NC(=O)c2ccccc2)cc1 the results were Pf Dd2 inh inactive.
COc1ccccc1CCN1CCCC(CN(C)C(=O)CN2C(=O)CNC2=O)C1 (stereo not drawn) was read as Pf Dd2 inh inactive.
For C1CC(c2noc(C3CC3)n2)CN1 (stereo not drawn) the results were Pf Dd2 inh inactive[5.79 µM].
`CSc1cccc(NC(=O)Cn2c(Nc3cc(C)cc(C)c3)nc(C)cc2=O)c1` gave Pf Dd2 inh inactive.
COc1ccccc1Nc1ncc2c(n1)CCN(Cc1ccc(C)s1)C2 was read as Pf Dd2 inh inactive.
Screening COCc1nncn1C1CCN(C(=O)c2ccc(C)s2)CC1 returned Pf Dd2 inh inactive.
For O=C(c1cccc(OC2CN(C3CCN(Cc4ccccc4)CC3)C2)c1)N1CCOCC1 the results were Pf Dd2 inh inactive.
COc1cccc(N2C(=O)NC(=NC3CCCCC3)C23CCN([S+](=O)([O-])c2cccs2)C3)c1 (stereo not drawn) was read as Pf Dd2 inh inactive.
For COc1ccc(-c2nc(-c3ccccc3)nc3c2CN(C(=O)Cc2ccccn2)CC3)cc1 the results were Pf Dd2 inh 5.6µM.
For CCn1cc2nc(SCc3cccc(C(F)(F)F)c3)n(Cc3ccc(C)cc3)c(=O)c2n1 the results were Pf Dd2 inh 10µM.
`CN(C)CCNC(=O)C[C@@H]1CCNC[C@@H]1Cc1cc(-c2ccc(C(C)(C)C)cc2)on1` gave Pf Dd2 inh inactive.
`COC[C@H]1CCCN1C(=O)CC[C@@H]1CNC(=O)[C@@H]2C[C@H](NC(=O)c3ccccc3)CN12` gave Pf Dd2 inh inactive.
`Cc1ccn2c(Nc3c(C)cccc3C)c(-c3ccsc3)nc2c1` gave Pf Dd2 inh 11.2µM.
Screening COc1cccc(CNC(=O)[C@@H]2C[C@@H](O)CN2C2CCN(C(=O)c3ccccn3)CC2)c1 returned Pf Dd2 inh inactive.
`Cc1ccccc1C(=O)N1CCCC(c2nn(-c3ccc(F)cc3)c(=O)[nH]2)C1` (stereo not drawn) gave Pf Dd2 inh inactive.
`CO[C@H]1[C@H](NC(=O)Cn2nc(C)c(C)c2C)c2ccccc2C12CCNCC2` gave Pf Dd2 inh inactive.
Screening CN1C(=O)CN(CCCCOc2ccccc2)C(=O)c2ccccc21 returned Pf Dd2 inh inactive.
For CCOC(=O)c1c(NC(=O)c2ccc(S(=O)(=O)N3CCC(C)CC3)cc2)sc2c1CCN(C)C2 the results were Pf Dd2 inh 8.9µM.
For Cc1ccc(CN(Cc2ccco2)C(=O)COc2ccc(C)c(C)c2)cc1 the results were Pf Dd2 inh inactive.
COC[C@H]1CCCN1[C@@H]1[C@H](O)[C@H](CO)O[C@@H]1CNC(=O)Nc1ccccc1 was read as Pf Dd2 inh inactive.
For Cc1nc(CN2C(=O)OC3(CCN(C(=O)c4scnc4C)CC3)C2(C)c2ccccc2)cs1 (stereo not drawn) the results were Pf Dd2 inh inactive.
Screening CC(=O)N1CCc2cc(Br)cc(S(=O)(=O)CCC(=O)N3CCN(c4cccc(C)c4C)CC3)c21 returned Pf Dd2 inh inactive.
Screening Cc1ccc(CN2CCN(C3CCN(Cc4ccccn4)CC3)CC2CCO)o1 (stereo not drawn) returned Pf Dd2 inh inactive.
OCC1CN(c2ncccn2)CC12CCN(C1CCSCC1)CC2 (stereo not drawn) was read as Pf Dd2 inh inactive.
Screening COc1cccc(Nc2cc3c(cn2)CN(Cc2cccnc2)CCN3)c1 returned Pf Dd2 inh inactive.
Cc1noc(C)c1[S+](=O)([O-])N1CC(Oc2ccc(F)cc2F)C1 was read as Pf Dd2 inh inactive.
Screening COc1ccc(-c2onc(C)c2C)cc1S(=O)(=O)NCC1CCN(Cc2cc(C)ccc2C)CC1 returned Pf Dd2 inh 11µM.
Cc1cn2nnc(C(=O)NC3CCN(Cc4ccccc4)CC3)c2c(=O)[nH]1 was read as Pf Dd2 inh inactive.
For COc1ccc(-c2nc(C(C)C)nc3c2CCN(C(=O)c2cccc(Cl)c2)CC3)cc1 the results were Pf Dd2 inh 5.62µM.
For Cc1nc(N2CCC(NC(=O)Cc3cccc(F)c3)CC2)cc(C(F)(F)F)n1 the results were Pf Dd2 inh inactive.
Screening O=C(O)C1=NOC2CN(Cc3cncs3)CC12 (stereo not drawn) returned Pf Dd2 inh inactive.
`COc1ccc(C2Cn3nnc(C(=O)NCc4ccc(SC)cc4)c3CO2)cc1` (stereo not drawn) gave Pf Dd2 inh inactive.
O=C(NCCc1nc2ccccc2[nH]1)C1CCN(C(=O)N2CC3CC(C2)[C@H]2CCCC(=O)N2C3)CC1 (stereo partly drawn) was read as Pf Dd2 inh inactive.
For COc1cc(NC(=O)CCCN2C(=O)CCn3nc(-c4cn(C)c5ccccc45)cc32)cc(OC)c1 the results were Pf Dd2 inh 7.94µM.
COCCNC(=O)Cc1ccc(N(Cc2cccc(F)c2)C(=O)c2ccco2)cc1 was read as Pf Dd2 inh inactive.
For Cc1ccc(-c2onc(C)c2C)cc1S(=O)(=O)N1CCCCC1 the results were Pf Dd2 inh inactive.
COc1ccc(-c2cc(C[C@H]3CNCC[C@H]3CC(=O)N3CCOCC3)no2)cc1 was read as Pf Dd2 inh inactive.
CC(C)(C)C(=O)N1CCC2(CC1)OCC(C(=O)NCC1CCCO1)N2C(=O)c1ccc(F)cc1 (stereo not drawn) was read as Pf Dd2 inh inactive.
